Granule exo inh: lytic granule exocytosis inhibition; 360,000 compounds, 0.66% hits; inhibition, % at 10 µM; TALL-104 LAMP-1 surface exposure, flow cytometry; cells stimulated with thapsigargin and PMA;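 active = inhibition above about 55%, limit read from the data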
PP1 inh: blocks human PP1-alpha phosphatase, a PP5 counter-screen; P62136; AID 2235; inhibition, % at 6.7 µM; 320,000 compounds, 0.9% hits; purified PP1alpha, OMFP fluorescence;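 active = inhibition above the mean inhibition of all tested compounds plus 3 SD, computed separately for each screening campaign, cut at about 15% in these data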
NadD block: NadD (S. aureus) enzyme inhibition. purified NadD enzyme, colorimetric absorbance read-out. 360,000 compounds, 0.78% hits. inhibition, % at 20 µM; in the data active = inhibition above about 26%
B2AR ag: agonists of human beta-2 adrenergic receptor inducing internalization | Am2.2-beta2AR cells, FAP receptor internalization, flow cytometry | 340,000 compounds, 0.43% hits | response, % (concentration not given with the values) | P07550;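 active = response above a set limit, near 3 SD of response in nonfluorescent compounds, cut at about 42% in these data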
Target sequence (P07550 whole entry, looked up): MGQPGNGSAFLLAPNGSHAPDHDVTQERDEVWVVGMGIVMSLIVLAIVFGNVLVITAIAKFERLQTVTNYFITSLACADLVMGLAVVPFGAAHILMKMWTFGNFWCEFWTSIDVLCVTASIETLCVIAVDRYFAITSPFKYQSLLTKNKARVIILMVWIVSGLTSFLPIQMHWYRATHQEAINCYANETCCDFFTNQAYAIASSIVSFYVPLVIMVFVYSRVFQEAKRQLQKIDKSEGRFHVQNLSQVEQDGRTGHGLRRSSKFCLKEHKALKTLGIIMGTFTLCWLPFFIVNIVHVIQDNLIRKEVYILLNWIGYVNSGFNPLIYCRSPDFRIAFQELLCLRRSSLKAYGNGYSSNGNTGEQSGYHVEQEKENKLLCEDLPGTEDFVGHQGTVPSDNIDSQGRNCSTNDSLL
GRK2 aptamer HTS: human GRK2 inhibition via aptamer displacement; bead flow cytometry, FAM-aptamer displacement from GRK2; 330,000 compounds, 0.59% hits; AID 488847; inhibition of aptamer binding, % at 10 µM;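 active = inhibition of aptamer binding above 40%, roughly 3 SD of noise, on plates passing a quality check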;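 note: median bead fluorescence of bound FAM aptamer so fluorescent compounds give negative values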
PP1 inh confirm: confirmation of human PP1 phosphatase inhibitors; 1,900 compounds, 52% hits; purified PP1alpha, OMFP substrate fluorescence; shares compounds with PP1 inh; inhibition, % at 6.7 µM;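 active = mean PP1 inhibition above a set limit taken from the earlier primary screen, cut at about 15% in these data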
PP5 inh counter: counter-screen for PP1 inhibitors: human PP5 phosphatase inhibition. shares compounds with PP1 inh. purified PP5c, OMFP fluorescence. inhibition, % at 6.7 µM. 1,900 compounds, 4% hits;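 active = mean PP5 inhibition over triplicate wells above about 9.5% taken from the earlier PP1 screen, limit read from the data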
Large screens that a line does not name were inactive (follow-up assays come after a bar, where shown). The list is not random: actives were taken first. Their share in the collection is about 2.9%.

CCCn1c(=O)c(C(=O)NNC(=O)c2ccccc2[N+](=O)[O-])c(O)c2ccccc21	PP1 inh 20 | PP1 inh confirm 18 | PP5 inh counter inactive
COc1cccc(NC(=S)N(CCCN2CCCC2)Cc2cccn2Cc2ccc(Cl)cc2)c1	none
O=C(CCN1C(=O)/C(=C\c2ccccc2)SC1=S)Nc1ccc(C(=O)O)cc1	PP1 inh 20 | PP1 inh confirm inactive | PP5 inh counter inactive
CC(C)Oc1ccc(CNC(=O)CC(c2ccccc2)c2cc(Cl)ccc2O)cc1 (configuration not stated)	none
COc1cnc(-c2ccccn2)nc1N(C)C	none
Cc1ccc(C(=O)NCCN2C3=NC[C@H](Cc4ccc(O)cc4)N3C[C@H]2Cc2ccc(O)cc2)cc1Br	none
CCc1nnc2c(NCCc3ccccc3)nc3ccccc3n12	none
O=C(OCC(=O)N1CCc2ccccc2C1)c1c(F)cccc1Cl	none (no result: PP1 inh)
CCCC[C@@H]1CNC(=O)C(=O)N1CCCCC1CCCCC1	none (no result: PP1 inh, B2AR ag, GRK2 aptamer HTS)
Cc1ccccc1-n1c(SCC(=O)N/N=C/c2c(C)nn(-c3ccccc3)c2C)nc2ccccc2c1=O	PP1 inh 18 | PP1 inh confirm inactive | PP5 inh counter inactive
NC(=O)CC(NC(=O)c1ccc(Br)cc1)c1ccc(NCc2ccc(F)c(F)c2)c([N+](=O)[O-])c1 (configuration not stated)	none
C=CCn1cc(/C=N/Nc2nc3ccccc3[nH]2)c2ccccc21	PP1 inh 21.6 | PP1 inh confirm 30.1 | PP5 inh counter inactive
COc1ccc(CCNc2ccc(C(CC(N)=O)NC(=O)Cc3ccc(Br)cc3)cc2[N+](=O)[O-])cc1 (configuration not stated)	PP1 inh 18 | PP1 inh confirm 26 | PP5 inh counter inactive
SC(COCc1ccccc1)CN1CCN(Cc2ccc3c(c2)OCO3)CC1 (configuration not stated)	PP1 inh 25 | PP1 inh confirm inactive | PP5 inh counter inactive
Cc1c(Cl)cccc1N1CC(C(=O)Nc2nccs2)CC1=O (configuration not stated)	none
Cc1ccc(S(=O)(=O)N2CCN(C(=O)Cc3c(F)cccc3Cl)CC2)cc1	none
COC(=O)CCC(=O)OC1(C)C(=O)C2=CN(C3CCCC3)C(c3ccc(OC)cc3)=CC2=C(Br)C1=O (configuration not stated)	PP1 inh 17 | PP1 inh confirm inactive | PP5 inh counter 35
Cc1cc(C(=O)CN2C(=O)C(=O)N(C3CCCC3)C2=O)c(C)n1CCc1ccc(F)cc1	PP1 inh 18 | PP1 inh confirm inactive | PP5 inh counter inactive
CC(C)C(NC(=O)c1ccc(F)cc1)C(=O)NCC1CCCO1 (configuration not stated)	none
CC(C)(C)c1ccc(-c2n[nH]c(=S)n2Cc2ccccc2)cc1	none
CC(C)N(Cc1ccccc1)C(=O)CN1C(=O)NC(Cc2ccccc2)(c2ccccc2)C1=O (configuration not stated)	none
CN(Cc1cn(Cc2ccc(F)cc2)nn1)C1CN(Cc2cn(Cc3ccc(F)cc3)nn2)S(=O)(=O)C1 (configuration not stated)	none (no result: PP1 inh, B2AR ag, GRK2 aptamer HTS)
CC(=O)NCCC(=O)Nc1nc(-c2ccc3ccccc3c2)cs1	none (no result: PP1 inh, GRK2 aptamer HTS)
CC(C)CNC(=O)c1ccccc1N(Cc1ccccc1)S(C)(=O)=O	none
CC(=O)Nc1ccc(OC(=O)c2ccco2)cc1	PP1 inh 19 | PP1 inh confirm inactive | PP5 inh counter inactive
Cc1ccccc1NC(=O)C(=O)NNC(=O)COc1ccc2ccccc2c1	PP1 inh 18.2 | PP1 inh confirm inactive | PP5 inh counter inactive
Cc1cc(C(=O)C(C)OC(=O)c2ccc(NC(=O)CC#N)cc2)c(C)n1-c1ccccc1 (configuration not stated)	PP1 inh 19 | PP1 inh confirm inactive | PP5 inh counter inactive
O=c1cc(-c2ccc(C3CCCCC3)cc2)[nH][nH]1	PP1 inh 18 | PP1 inh confirm inactive | PP5 inh counter inactive
CC1c2ccsc2CCN1S(=O)(=O)c1cccs1 (configuration not stated)	none
NCCCC[C@@H]1NC(=O)[C@H](CCC(=O)O)NC(=O)c2cc([N+](=O)[O-])cc(I)c2SC[C@@H](C(=O)NCC(N)=O)NC1=O	none
O=C(/C=C/c1ccccc1)NCCc1ccccc1	PP1 inh 35 | PP1 inh confirm inactive | PP5 inh counter inactive
COc1cccc(/C=N/Nc2cc(-n3nc(C)cc3-c3ccccc3)ncn2)c1O	PP1 inh 21 | PP1 inh confirm 32 | PP5 inh counter inactive
Cc1cc(N2CCCC2)ccc1/C=N/n1cnnc1	PP1 inh 18 | PP1 inh confirm inactive | PP5 inh counter inactive
CCOc1ccccc1C(=O)NCC(=O)NCC(c1ccc(OC)cc1)N1CCOCC1 (configuration not stated)	PP1 inh 22.8 | PP1 inh confirm inactive | PP5 inh counter inactive
c1ccc(COc2ccc(-c3sc(Nc4ccccc4)n[n+]3-c3ccccc3)cc2)cc1	PP1 inh 20 (no result: Granule exo inh, NadD block, B2AR ag) | PP1 inh confirm inactive | PP5 inh counter inactive
Cc1cc(-c2ccc3c(c2)COc2c4ccccc4nn2-3)on1	PP1 inh 25 | PP1 inh confirm 26 | PP5 inh counter inactive
Cc1ccccc1Nc1nnc(SCc2nc3ccccc3c(=O)[nH]2)s1	PP1 inh 22 (no result: Granule exo inh, NadD block, B2AR ag) | PP1 inh confirm inactive | PP5 inh counter inactive
COC(=O)c1ccc(CNC(=O)C(NC(=O)c2ccco2)C(C)C)cc1 (configuration not stated)	none
O=C1CCCC2=C1C1(CCCCC1)N=C(Nc1nc3ccccc3o1)N2	none
COC(=O)CCC(=O)OC1(C)C(=O)C=C2C=C(C3CC3)N(c3cccc(C#N)c3)C=C2C1=O (configuration not stated)	none
COc1ccccc1N=Nc1ccc(O)c2ncccc12	PP1 inh 19, NadD block 31 | PP1 inh confirm 16 | PP5 inh counter inactive
c1ccc(COc2cccc(-c3cc4nc(NCCN5CCOCC5)ccn4n3)c2)cc1	none (no result: PP1 inh, B2AR ag, GRK2 aptamer HTS)
CN(C)CCCN(C(=O)CCc1ccccc1)c1nc2ccc(F)cc2s1	none

High-throughput results from PubChem.
